Consider three molecules from PubChem BioAssay (EPA / NIEHS).

Results filed as inconclusive are left out. Calls of active or inactive are those of the source. The calls were made as follows, unless noted: active = hit-call score of the fitted dose curve at least 0.9, where 1 is the maximum; inactive = score below 0.9.

The nature of experiment [1]: ACEA_ER_80hr: ACEA Biosciences xCELLigence Real-Time Cell Analysis on Estrogen Receptor Agonism for Proliferation (AID 2282667; active = hit-call score of the fitted dose curve at least 0.9, where 1 is the maximum). The conditions noted are these: T47D proliferation, impedance (xCELLigence), 80 h. In outline: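 Impedance readout (RT-CES) of T47D proliferation at 80 h post-dose; gain of signal vs DMSO baseline. Compounds: 8 conc, 1:4 serial, top 100 uM final, ≤0.5% DMSO; biological duplicate.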

Experiment [2] is described as follows: ATG_CRE_CIS: Attagene CIS-FACTORIAL HepG2 Assay for human cAMP Responsive Element (CRE) binding protein 3 (AID 2282926). The following applies: HepG2 CRE cis-reporter, Attagene multiplexed mRNA; actives raise or lower the signal. In outline:
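Endogenous CRE-binding activity in HepG2 is reported through a cis-regulated transfected reporter. Following a day of exposure, mRNA levels are determined by reverse transcription PCR and fluorescent fragment analysis; fits run in both directions versus DMSO.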

The target of experiment [3] is CCAAT/enhancer-binding protein beta (Homo sapiens) (UniProt P17676). The experiment can be described thus: ATG_C_EBP_CIS: Attagene CIS-FACTORIAL HepG2 Assay for human CCAAT/Enhancer Binding Protein (C/EBP) beta (AID 2282927). The conditions noted are these: HepG2 Attagene cis-factorial transcription factor reporter; actives raise or lower the signal. An outline of the steps: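 Changes in reporter mRNA, rather than exogenous chimeric receptor activity, reflect native C/EBP signalling in transfected HepG2 cells dosed for 24 h; transcripts are detected by RT-PCR and capillary electrophoresis.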
Sequence of CCAAT/enhancer-binding protein beta (Homo sapiens) (P17676 whole entry, looked up): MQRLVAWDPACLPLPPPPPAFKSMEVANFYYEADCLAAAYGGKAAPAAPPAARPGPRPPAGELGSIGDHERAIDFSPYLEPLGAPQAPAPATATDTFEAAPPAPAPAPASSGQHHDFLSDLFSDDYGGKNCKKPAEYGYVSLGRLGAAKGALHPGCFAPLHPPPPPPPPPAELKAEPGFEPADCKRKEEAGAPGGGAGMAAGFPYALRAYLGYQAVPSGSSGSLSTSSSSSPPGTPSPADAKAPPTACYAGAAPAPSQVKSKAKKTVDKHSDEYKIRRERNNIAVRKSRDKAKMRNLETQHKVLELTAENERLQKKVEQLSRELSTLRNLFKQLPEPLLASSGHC

Experiment [4] in a line: ATG_CMV_CIS: Attagene CIS-FACTORIAL HepG2 Assay for human CMV (Internal Marker) (AID 2282928).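 Also: endpoint acts as a background internal control marker rather than a target.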 The conditions noted are these: HepG2 CMV promoter reporter, transcription factor profiling; actives raise or lower the signal. In outline: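 After transient transfection of HepG2 with reporter transcription units driven by cis-regulatory promoters, cells receive test chemical for 24 h. Labeled reporter amplicons, digested with HpaI, are sized and quantified by capillary electrophoresis against DMSO.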

Experiment [5] in a line: ATG_DR4_LXR_CIS: Attagene CIS-FACTORIAL HepG2 Assay for human Liver X Receptor (LXR), DR4 submotif (AID 2282929). The conditions noted are these: HepG2 Attagene DR4 cis-reporter, mRNA transcription; actives raise or lower the signal. In outline: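 The endpoint is DR4-element-driven reporter transcripts after 24 h chemical exposure of transfected HepG2 cells. These were measured via RT-PCR and capillary electrophoresis, and gain or loss of signal was fitted relative to DMSO controls.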

For experiment [6], the target named is Aryl hydrocarbon receptor (Homo sapiens) (UniProt P35869). Put plainly: ATG_Ahr_CIS: Attagene CIS-FACTORIAL HepG2 Assay for human Aryl Hydrocarbon Receptor (Ahr) (AID 2282930). The following applies: HepG2 AhR cis-factorial reporter transcription; actives raise or lower the signal. An outline of the steps:
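HepG2, transient MRTU (cis) transfection, 24 h exposure. RNA → cDNA → PCR → 6-FAM primer extension → HpaI 2 h 37 C → CE. Fit: bidirectional, DMSO baseline.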

The nature of experiment [7]: ATG_AP_1_CIS: Attagene CIS-FACTORIAL HepG2 Assay for human Activator Protein 1 (AP-1) (AID 2282931). The conditions noted are these: HepG2 Attagene cis-factorial AP-1 reporter mRNA; actives raise or lower the signal. In outline: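 Readout is reporter transcript level from endogenous transcription factor activity, quantified by RT-PCR with fluorescent primer extension and capillary electrophoresis. Transiently transfected HepG2 cells, 24 h exposure. Curves fitted both directions versus DMSO.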

A short description of experiment [8]: ATG_AP_2_CIS: Attagene CIS-FACTORIAL HepG2 Assay for human Activator Protein 2 (AP-2) (AID 2282932). The conditions noted are these: HepG2 AP-2 cis-reporter, Attagene transcription factor profiling; actives raise or lower the signal. An outline of the steps: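 Step one: transient transfection of HepG2 with reporter transcription units. Step two: 24 h chemical exposure. Step three: RNA extraction, RT-PCR, labelled fragment analysis by capillary electrophoresis; DMSO serves as baseline.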

Experiment [9] in a line: ATG_BRE_CIS: Attagene CIS-FACTORIAL HepG2 Assay for human Bone Morphogenetic Protein (BMP) Response Element (BRE) (AID 2282933). The conditions noted are these: HepG2 BMP response element reporter, Attagene transcription factor profiling; actives raise or lower the signal. An outline of the steps:
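HepG2 cells transiently transfected with multiplexed cis-element reporter units were dosed with chemical for 24 h. Reporter mRNA was measured by RT-PCR with fluorescent labelling, HpaI digestion and capillary electrophoresis; bidirectional fitting relative to DMSO.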

The target of experiment [10] is Retinoic acid receptor alpha (Homo sapiens) (UniProt P10276). The experiment can be described thus: ATG_DR5_RAR_CIS: Attagene CIS-FACTORIAL HepG2 Assay for human Retinoic Acid Receptor Alpha (RARE), DR5 submotif (AID 2282934).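 As to AC50: reporter responds to endogenous RAR alpha beta and gamma in HepG2 not RARA alone.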 The conditions noted are these: HepG2 Attagene cis-factorial RARE DR5 reporter, mRNA; actives raise or lower the signal. An outline of the steps:
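HepG2, transient cis-reporter transfection, 24 h exposure. mRNA readout: RT-PCR, FAM label, HpaI cut, capillary electrophoresis. DMSO baseline, gain/loss fitting.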

Experiment [11] addresses Transcription factor E2F1 (Homo sapiens) (UniProt Q01094). Put plainly: ATG_E2F_CIS: Attagene CIS-FACTORIAL HepG2 Assay for human E2F Transcription Factor 1 (AID 2282935). The conditions noted are these: HepG2 Attagene cis-reporter, E2F reporter RNA transcripts; actives raise or lower the signal. In outline: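 Total RNA from 24 h-treated, reporter-transfected HepG2 cells undergoes DNase I treatment, oligo(dT) reverse transcription, PCR and 6-FAM primer extension before capillary electrophoresis.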

Experiment [12] can be described thus: ATG_E_Box_CIS: Attagene CIS-FACTORIAL HepG2 Assay for human Enhancer Box (E-box) (AID 2282936). The following applies: HepG2 E-box cis-reporter transcription, actives raise or lower the signal. In outline:
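DMSO served as negative control and baseline for bidirectional fitting. Human hepatoma HepG2 cells, transiently transfected with cis-reporter constructs, were dosed 24 h; reporter mRNA read by RT-PCR and capillary electrophoresis.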

The nature of experiment [13]: ATG_M_61_CIS: Attagene CIS-FACTORIAL HepG2 Assay for M61 Transcription Factor (Internal Marker) (AID 2282937). The following applies: HepG2 Attagene CIS-FACTORIAL M61 internal marker reporter; actives raise or lower the signal. In outline: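 Readout is reporter mRNA by RT-PCR, fluorescent primer extension and capillary electrophoresis, with gain or loss fitted relative to DMSO. Transfected HepG2 cells carrying endogenous-TF-driven cis reporters were exposed to chemicals for 24 hours.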

Experiment [14] in a line: ATG_EGR_CIS: Attagene CIS-FACTORIAL HepG2 Assay for human Early Growth Response 1 (EGR1) (AID 2282938). The conditions noted are these: HepG2 Attagene CIS-FACTORIAL EGR reporter mRNA; actives raise or lower the signal. In outline:
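After 24 h compound exposure, RNA from reporter-transfected HepG2 cells was reverse-transcribed, PCR-amplified, fluorescently labelled and resolved by capillary electrophoresis. EGR1 reporter transcript changes, up or down, were fitted against DMSO, reflecting endogenous transcription-factor activity.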

Experiment [15] can be described thus: ATG_M_19_CIS: Attagene CIS-FACTORIAL HepG2 Assay for M19 Transcription Factor (Internal Marker) (AID 2282939). The conditions noted are these: HepG2 Attagene CIS-FACTORIAL M19 internal marker reporter; actives raise or lower the signal. In outline: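 HepG2 cells transiently transfected with cis-regulated multiple reporter transcription units were dosed for 24 h; reporter mRNA was quantified by RT-PCR, 6-FAM primer-extension labelling, HpaI digestion and capillary electrophoresis, with bidirectional fitting against DMSO baseline.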

The nature of experiment [16]: ATG_ERE_CIS: Attagene CIS-FACTORIAL HepG2 Assay for Estrogen Response Element (ERE) (AID 2282940). The following applies: HepG2 ERE cis-reporter, Attagene RNA transcript; actives raise or lower the signal. An outline of the steps: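 HepG2 cells transiently transfected with cis-promoter-driven multiplexed reporter transcription units report endogenous TF activity. After 24 h compound exposure, reporter mRNA is quantified by RT-PCR with capillary electrophoresis fluorescence; bidirectional fitting versus DMSO baseline.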

Experiment [17] is described as follows: ATG_Ets_CIS: Attagene CIS-FACTORIAL HepG2 Assay for human Erythroblast Transformation Specific (ETS) (AID 2282941). The conditions noted are these: HepG2 ETS cis-reporter transcription, actives raise or lower the signal. In outline: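 Human HepG2 hepatoma cells were transiently transfected with promoter-driven reporter constructs and treated for 24 hours. Reporter transcripts were quantified by RT-PCR with fluorescent primer extension; bidirectional curve fitting used DMSO as reference.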

Experiment [18] addresses Hepatocyte nuclear factor 3-beta (Homo sapiens) (UniProt Q9Y261). The experiment can be described thus: ATG_FoxA2_CIS: Attagene CIS-FACTORIAL HepG2 Assay for human Forkhead box A2 (FOXA2) (AID 2282942). The conditions noted are these: HepG2 cis-reporter transcription factor activity, 24 h; actives raise or lower the signal. In outline: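 Endogenous transcription factor activity is captured via cis-element-driven reporter transcripts in transfected HepG2. Total RNA taken at 24 h post-dosing; labelled RT-PCR products resolved by capillary electrophoresis. Gain or loss fitted versus DMSO.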

Experiment [19] is described as follows: ATG_FoxO_CIS: Attagene CIS-FACTORIAL HepG2 Assay for human Forkhead box O (FoxO) (AID 2282943). The conditions noted are these: HepG2 Attagene cis-reporter, FoxO element, mRNA; actives raise or lower the signal. An outline of the steps:
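Human hepatoma HepG2 cells carry transiently introduced reporter transcription units controlled by cis promoter elements. Chemical treatment lasted 24 h, and mRNA signal was compared with DMSO.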

A short description of experiment [20]: ATG_GATA_CIS: Attagene CIS-FACTORIAL HepG2 Assay for human GATA Binding Protein (AID 2282944). The following applies: HepG2 GATA cis-element reporter, Attagene multiplex mRNA; actives raise or lower the signal. In outline: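 HepG2 cells transiently transfected with multiplexed cis-element reporter units reflecting endogenous transcription factor activity; reporter mRNA measured after 24 h dosing by RT-PCR, 6-FAM labeling, HpaI digestion and capillary electrophoresis. Bidirectional fitting versus DMSO baseline.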

Sequence of Transcription factor E2F1 (Homo sapiens) (Q01094 whole entry, looked up): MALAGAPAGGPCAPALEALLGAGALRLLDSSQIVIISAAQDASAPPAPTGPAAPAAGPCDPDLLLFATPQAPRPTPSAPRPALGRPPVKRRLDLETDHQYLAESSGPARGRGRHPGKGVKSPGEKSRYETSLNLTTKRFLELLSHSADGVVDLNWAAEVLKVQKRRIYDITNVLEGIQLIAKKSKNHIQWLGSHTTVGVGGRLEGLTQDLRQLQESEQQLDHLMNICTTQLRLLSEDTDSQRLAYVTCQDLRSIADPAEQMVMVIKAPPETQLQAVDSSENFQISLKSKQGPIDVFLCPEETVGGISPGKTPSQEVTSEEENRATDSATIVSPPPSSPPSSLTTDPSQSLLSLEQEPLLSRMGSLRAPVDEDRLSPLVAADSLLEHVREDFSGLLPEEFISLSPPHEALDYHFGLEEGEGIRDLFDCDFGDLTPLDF
Sequence of Retinoic acid receptor alpha (Homo sapiens) (P10276 whole entry, looked up): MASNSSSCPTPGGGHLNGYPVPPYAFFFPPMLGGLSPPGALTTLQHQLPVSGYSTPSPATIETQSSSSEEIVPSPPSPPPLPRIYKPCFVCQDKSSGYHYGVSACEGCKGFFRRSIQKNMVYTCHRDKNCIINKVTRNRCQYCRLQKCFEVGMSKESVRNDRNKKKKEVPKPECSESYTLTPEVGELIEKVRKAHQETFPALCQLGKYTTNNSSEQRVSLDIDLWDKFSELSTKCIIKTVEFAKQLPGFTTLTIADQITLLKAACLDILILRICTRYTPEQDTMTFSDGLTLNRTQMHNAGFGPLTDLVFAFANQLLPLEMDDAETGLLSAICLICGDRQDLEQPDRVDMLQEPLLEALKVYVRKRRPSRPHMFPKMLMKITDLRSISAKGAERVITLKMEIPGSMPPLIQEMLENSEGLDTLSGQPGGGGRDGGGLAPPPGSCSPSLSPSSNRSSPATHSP
Sequence of Aryl hydrocarbon receptor (Homo sapiens) (P35869 whole entry, looked up): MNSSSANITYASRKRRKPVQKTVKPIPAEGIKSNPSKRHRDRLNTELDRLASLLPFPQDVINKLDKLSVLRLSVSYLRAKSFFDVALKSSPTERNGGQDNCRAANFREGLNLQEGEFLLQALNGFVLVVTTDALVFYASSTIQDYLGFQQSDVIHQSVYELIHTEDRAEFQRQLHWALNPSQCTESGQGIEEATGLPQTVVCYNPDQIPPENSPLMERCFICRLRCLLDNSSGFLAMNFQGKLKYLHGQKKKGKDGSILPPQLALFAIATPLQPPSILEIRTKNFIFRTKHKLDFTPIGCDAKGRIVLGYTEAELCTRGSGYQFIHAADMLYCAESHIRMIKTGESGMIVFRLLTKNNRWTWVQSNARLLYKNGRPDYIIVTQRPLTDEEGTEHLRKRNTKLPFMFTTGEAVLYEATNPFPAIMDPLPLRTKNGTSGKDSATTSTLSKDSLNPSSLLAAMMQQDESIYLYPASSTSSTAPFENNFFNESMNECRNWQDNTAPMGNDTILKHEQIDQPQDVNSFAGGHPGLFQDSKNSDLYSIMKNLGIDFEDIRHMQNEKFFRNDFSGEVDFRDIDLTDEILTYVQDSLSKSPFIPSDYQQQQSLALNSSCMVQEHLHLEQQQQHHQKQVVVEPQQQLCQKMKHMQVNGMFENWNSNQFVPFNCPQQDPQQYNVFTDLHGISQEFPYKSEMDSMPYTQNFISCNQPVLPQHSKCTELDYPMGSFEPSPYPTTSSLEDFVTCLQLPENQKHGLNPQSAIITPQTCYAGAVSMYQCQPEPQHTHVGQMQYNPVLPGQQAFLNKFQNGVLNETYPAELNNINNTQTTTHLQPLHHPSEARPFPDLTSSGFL
Sequence of Hepatocyte nuclear factor 3-beta (Homo sapiens) (Q9Y261 whole entry, looked up): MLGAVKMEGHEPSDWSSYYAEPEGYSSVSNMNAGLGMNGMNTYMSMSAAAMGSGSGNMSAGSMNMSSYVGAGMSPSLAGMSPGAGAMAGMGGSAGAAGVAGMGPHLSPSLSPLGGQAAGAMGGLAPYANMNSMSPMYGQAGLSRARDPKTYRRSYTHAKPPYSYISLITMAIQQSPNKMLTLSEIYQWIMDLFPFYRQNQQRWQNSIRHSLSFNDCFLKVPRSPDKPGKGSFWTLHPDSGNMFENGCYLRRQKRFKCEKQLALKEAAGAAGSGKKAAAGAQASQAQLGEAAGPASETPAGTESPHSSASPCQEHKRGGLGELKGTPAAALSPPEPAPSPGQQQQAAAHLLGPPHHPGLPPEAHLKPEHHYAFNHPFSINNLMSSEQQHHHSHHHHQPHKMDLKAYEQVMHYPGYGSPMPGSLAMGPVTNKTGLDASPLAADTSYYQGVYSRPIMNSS

As for `C[Si](Cl)(Cl)CCC(F)(F)C(F)(F)C(F)(F)C(F)(F)C(F)(F)C(F)(F)F`, the molecule was called inactive in experiment [1], in experiment [2], in experiment [3], in experiment [4], in experiment [5] and in experiment [6]. Moreover, the call in [7], in experiment [8], in [9], in experiment [10], in [11] and in experiment [12] was inactive. The molecule was called inactive in experiment [13], in [14], in experiment [15], in [16], in experiment [17] and in experiment [18]. Moreover, the outcome in experiment [19] and in experiment [20] was inactive.
As usually defined, the AC50 is the concentration giving half of the maximal activity seen. With `CCCCCCCCn1sc(Cl)c(Cl)c1=O`, the concentration at half-maximal activity (AC50) in experiment [1] is 0.023 µM (active); in experiment [6], 6.89 µM (active); in experiment [7], 13.8 µM (active); in experiment [8], 11.1 µM (active); in experiment [10] it was 5.39 µM (active); in [16] it was 11.1 µM (active). The AC50 is 6.69 µM (active) in experiment [17], 8.19 µM (active) in experiment [18] and 20.5 µM (active) in experiment [20]. Besides, the molecule was classed as inactive in [2], in experiment [3], in experiment [4], in experiment [5], in [9] and in experiment [11]. For the same molecule, the result in [12], in [13], in experiment [14], in experiment [15] and in experiment [19] was inactive.
Regarding `CCN(CC)c1ccc2c(c1)Oc1cc(N(CC)CC)ccc1C21OC(=O)c2ccccc21`, the molecule was called inactive in experiment [1], in [2], in experiment [3], in experiment [4], in experiment [5] and in [7]. Moreover, the call in experiment [8], in experiment [9], in experiment [10], in experiment [11], in [12] and in experiment [13] was inactive. The molecule was called inactive in experiment [14], in experiment [15], in experiment [16], in experiment [17], in experiment [18] and in experiment [19]. In experiment [20], the molecule was called inactive. Moreover, the concentration at half-maximal activity (AC50) in [6] is 7.41 µM (active).
